APOBEC3G inh: APOBEC3G DNA deaminase inhibitors, primary screen, biochemical, fluorescence, single-stranded DNA substrate, uHTS | inhibition, % at 20 µM | recombinant A3G, ssDNA deamination FAM/TAMRA fluorescence | DNA dC->dU-editing enzyme APOBEC-3G (Homo sapiens), Q9HC16 | 0.28% of 330,000 active | AID 493012, 2011;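 active means inhibition of at least 40% at 20 µM, with no more than 30% in the related APOBEC3A deaminase screen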;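 further: plate controls were DMSO wells with A3G for no effect and wells lacking A3G enzyme for full effect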
AHR activator: AHR activators, primary screen, cell-based, luminescence, luciferase reporter, human | AHR-responsive luciferase reporter cells | activation, % at 5 µM | 2.5% of 320,000 active; in the data active means activation above about 47%;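 further: 0% = vehicle wells and 100% = reference agonist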
APOBEC3A inh: APOBEC3A ssDNA deaminase inhibitors, primary screen, selectivity assay for APOBEC3G inhibitor project, biochemical, FAM/TAMRA oligo cleavage fluorescence | DNA dC->dU-editing enzyme APOBEC-3A (Homo sapiens), P31941 | recombinant A3A, FAM/TAMRA ssDNA deamination fluorescence | inhibition, % at 20 µM | 0.41% of 330,000 active | AID 493011, 2011;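 active means at least 40% inhibition at 20 µM here, with at most 30% in a related deaminase screen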;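 further: plate controls were A3A with DMSO for no effect and wells lacking A3A enzyme for full effect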
NTR1 ag: agonists of human NTR1, primary screen, imaging, U2OS cells, beta-arrestin-GFP, high content; Neurotensin receptor type 1 (Homo sapiens), P30989; NTR1-U2OS beta-arrestin-GFP spot imaging, agonist mode; activation, % at 20 µM; 0.17% of 330,000 active;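 active means activation at or above 40% of the spot to cytoplasm intensity ratio, with at least 20 cells analyzed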;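 further: 0% = DMSO without peptide and 100% = 100 nM NTR1 peptide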
Target sequence (P30989 whole entry, looked up): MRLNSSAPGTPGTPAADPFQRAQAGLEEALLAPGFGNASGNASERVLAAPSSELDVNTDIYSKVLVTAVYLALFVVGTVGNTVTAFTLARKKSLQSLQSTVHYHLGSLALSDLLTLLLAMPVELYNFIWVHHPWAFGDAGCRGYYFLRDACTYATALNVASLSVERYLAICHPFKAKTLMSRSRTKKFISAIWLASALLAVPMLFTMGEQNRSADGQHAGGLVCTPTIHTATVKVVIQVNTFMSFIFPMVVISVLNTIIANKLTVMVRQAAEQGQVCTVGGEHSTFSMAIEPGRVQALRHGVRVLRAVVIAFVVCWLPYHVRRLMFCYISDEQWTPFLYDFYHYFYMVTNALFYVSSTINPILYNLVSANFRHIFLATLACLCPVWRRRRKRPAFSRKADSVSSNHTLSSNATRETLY
A3A conf: APOBEC3A deaminase inhibitors, retest, confirmation, selectivity assay for APOBEC3G inhibitor project, biochemical, single concentration, fluorescence readout; shares compounds with APOBEC3A inh; recombinant A3A, ssDNA deaminase UDG fluorescence assay; inhibition, % at 20 µM; 63% of 1,400 active; AID 493151, 2011;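 active means inhibition reaching a set limit, 80% of the first screen's cutoff, at 20 µM in any replicate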;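 further: plate controls were DMSO wells with A3A for no effect and wells lacking A3A enzyme for full effect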
UDG ctr A3A: E. coli UDG inhibitors, confirmation, counter-screen for APOBEC3A inhibitor project, biochemical, single concentration, fluorescence, FAM/TAMRA oligo. 1,000 tested, under 10 active. AID 504714, 2011. inhibition, % at 20 µM. shares compounds with APOBEC3A inh. UDG counterscreen, FAM/TAMRA uracil oligo fluorescence; call rule not given here
Active calls of the source: *. A selection: hits, their analogues and other compounds. The true share with any hit is near 3.2%.

Screening O=C(CSc1ccccn1)Nc1cccc2ccccc12 returned APOBEC3G inh 8, AHR activator 13, APOBEC3A inh 60*, NTR1 ag 2, A3A conf 44* and UDG ctr A3A -3.
`CCN1C(=NCCCOC(C)C)N[C@@H](c2ccccc2)[C@H](C(=O)OC)[C@H]1C` gave APOBEC3G inh 14, AHR activator 0, APOBEC3A inh 44*, NTR1 ag -1, A3A conf 61* and UDG ctr A3A -2.
For Oc1ccc2ccccc2c1N=Nc1ccc(F)cc1 the results were APOBEC3G inh 13, AHR activator 38, APOBEC3A inh 12 and NTR1 ag 5.
CCCCn1c(N)c(N(CC(C)C)C(=O)c2cc(-c3ccc(OC)c(OC)c3)nc3ccccc23)c(=O)[nH]c1=O was read as APOBEC3G inh -1, AHR activator 6, APOBEC3A inh 27 and NTR1 ag -1.
For CC(=O)c1ccccc1NS(C)(=O)=O the results were APOBEC3G inh -5, AHR activator -4, APOBEC3A inh 1 and NTR1 ag 0.
For Cc1ccc(-n2nc(C)c3c2OC(N)=C(C#N)C3c2ccc(C)o2)cc1 (configuration not stated) the results were APOBEC3G inh -7, AHR activator 33, APOBEC3A inh -5 and NTR1 ag 2.
Screening COc1cc(CC(NC(C)=O)C(=O)NC2CCN(C(=O)Nc3ccccc3Cl)CC2)cc(OC)c1 (configuration not stated) returned APOBEC3G inh -8, AHR activator 2, APOBEC3A inh 0 and NTR1 ag 0.
O=C(CSc1cc(Cl)ccc1Cl)NC1CCCc2ccccc21 (configuration not stated) was read as APOBEC3G inh -8, AHR activator 5, APOBEC3A inh -5 and NTR1 ag 0.
CC(C)(C)C(=O)OCc1nc(-c2ccc(Cl)cc2)cs1 was read as APOBEC3G inh 6, AHR activator 2, APOBEC3A inh 3 and NTR1 ag 1.
For CN(CCCS(=O)(=O)[O-])c1ccc(/C=C/c2ccc3ccccc3[n+]2C)cc1 the results were APOBEC3G inh 24, APOBEC3A inh 58*, NTR1 ag 0, A3A conf 68* and UDG ctr A3A -3.
Screening COc1ccc(C(=O)O)cc1S(=O)(=O)NC(C)C returned APOBEC3G inh -2, AHR activator 4, APOBEC3A inh 3 and NTR1 ag 0.
Screening COc1ccc2c(c1)sc(=N)n2C returned APOBEC3G inh 15, AHR activator 4, APOBEC3A inh 44*, NTR1 ag 0 and A3A conf 29.
O=[N+]([O-])c1ccccc1/C=C/C=N/Nc1nc(N2CCCCC2)nc(N2CCCCC2)n1 was read as APOBEC3G inh 16, AHR activator 2, APOBEC3A inh 78*, NTR1 ag 2, A3A conf 81* and UDG ctr A3A -2.
`Cc1ccc2c(C)c(C(=O)Nc3nnc(C)s3)oc2c1` gave APOBEC3G inh -3, AHR activator 14, APOBEC3A inh -3 and NTR1 ag -1.
For Cc1ccc(-c2nnc(-n3ncc(C#N)c3N)c3ccccc23)cc1C the results were APOBEC3G inh 1, AHR activator 6, APOBEC3A inh -2 and NTR1 ag 2.
Screening Clc1cccc(-c2csc(Nc3cccnc3)n2)c1 returned APOBEC3G inh 23, AHR activator 41, APOBEC3A inh 5 and NTR1 ag 6.
Cc1ccc2nc(NC(=O)C3CCN(S(=O)(=O)c4cc([N+](=O)[O-])ccc4Cl)CC3)sc2c1 was read as APOBEC3G inh 14, AHR activator -8, APOBEC3A inh 42*, NTR1 ag 9 and A3A conf 25.
`CCN1CCN(c2ccc(S(=O)(=O)N3CCCCC3)cc2NC(=O)/C=C/c2ccc(OC(F)F)cc2)CC1` gave APOBEC3G inh 12, AHR activator -2, APOBEC3A inh 46*, NTR1 ag 7, A3A conf 59* and UDG ctr A3A 2.
CC1(C#CC[N+]2(C)CCCCC2)CCC2C(O1)c1ccccc1OC2(C)C (configuration not stated) was read as APOBEC3G inh 21, AHR activator -1, APOBEC3A inh 75*, NTR1 ag 0, A3A conf 61* and UDG ctr A3A 1.
For Cc1ccc(/C=C2\SC(N)=NC2=O)s1 the results were APOBEC3G inh -2, AHR activator 9, APOBEC3A inh 56*, NTR1 ag 0, A3A conf -2 and UDG ctr A3A -2.
For O=C1c2cccc3cc([N+](=O)[O-])cc(c23)C(=O)N1CCN1CCCC1 the results were APOBEC3G inh 29, APOBEC3A inh 41*, NTR1 ag 2 and A3A conf 26.
CCN1CCN(c2ccc(S(=O)(=O)N3CCCCC3)cc2NC(=O)c2ccc(OC(F)F)cc2)CC1 was read as APOBEC3G inh 5, AHR activator -2, APOBEC3A inh 47*, NTR1 ag 1, A3A conf 54* and UDG ctr A3A 2.
For Cn1c(C=O)c(C#CC(C)(C)O)c2ccccc21 the results were APOBEC3G inh -9, AHR activator 21, APOBEC3A inh 8 and NTR1 ag 2.
`O=C(c1cc2ncc(Br)cn2n1)N1CCN(C(=O)c2ccco2)CC1` gave APOBEC3G inh 0, AHR activator 2, APOBEC3A inh 42*, NTR1 ag -1, A3A conf 34* and UDG ctr A3A -2.
`Cc1ccc(-c2csc3ncnc(SCC(=O)Nc4nnc(C)s4)c23)cc1` gave APOBEC3G inh -6, AHR activator -3, APOBEC3A inh -2 and NTR1 ag 4.
For Cc1ccc(N2CC(C(=O)NCc3nnnn3-c3ccc(C)c(C)c3)CC2=O)cc1 (configuration not stated) the results were APOBEC3G inh -3, AHR activator 3, APOBEC3A inh 52*, NTR1 ag 1, A3A conf 6 and UDG ctr A3A -14.
Screening C[N+]1(CC(O)COCC2COc3ccccc3O2)CCOCC1 (configuration not stated) returned APOBEC3G inh 12, AHR activator -1, APOBEC3A inh 86*, NTR1 ag 0 and A3A conf 46*.
